The text below walks through data of PubChem BioAssay (NCI).

Structures are written as SMILES. The panel holds about 83,000 compounds, 20% with a hit somewhere; the sample as a whole holds those more often.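 Cells were grown in 96-well plates and exposed to the test compound at a single concentration for 48 hours; results are reported as percent growth, with values below 10 considered active.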 A number with no mark means an inactive call. The source made the active and inactive calls.

Some test systems named below: HCT-15 colon; HT29 colon; SNB-75 CNS; SNB-19 CNS; U251 CNS; PC-3 prostate; SK-MEL-5 melanoma; UACC-62 melanoma; SK-MEL-28 melanoma; SK-MEL-2 melanoma; EKVX NSCLC; SN12C renal; UO-31 renal; TK-10 renal; ACHN renal; A498 renal; CCRF-CEM leukemia; MOLT-4 leukemia; CAKI-1 renal.
Assay in all cases: NCI-60 one-dose screen, 48 h (100 = growth as untreated, 0 = no growth, -100 = all killed)
Conditions in all cases: 10 µM unless noted

As to `COc1cc2oc(-c3cccc(C(=O)Nc4ccc(Cl)cc4)c3)cc(=O)c2c(OCCNC(=O)[C@H](CCC(=O)OC(C)(C)C)NC(=O)OC(C)(C)C)c1OC`, the growth is 100% in the test on HCT-15 colon; 108% in the test with HT29 colon; 74.2% in the test with SNB-75 CNS; 94.8% with SNB-19 CNS; 96.8% in the test with U251 CNS; 83.5% with PC-3 prostate. Moreover, the growth in the test on SK-MEL-5 melanoma is 89.3%; in the test on UACC-62 melanoma, 82%; with SK-MEL-28 melanoma, 99.2%; in the test with SK-MEL-2 melanoma, 106%; in the test with EKVX NSCLC, 90.7%; in the test on SN12C renal, 91.9%. For the same compound, the growth with UO-31 renal was 74.4%; in the test on TK-10 renal it was 109%; with ACHN renal it was 93.7%; in the test with A498 renal, 113%; in the test with CCRF-CEM leukemia, 95.3%; in the test with MOLT-4 leukemia, 71.6%.

For the compound `CCCCc1c(Nn2cnnn2)no[n+]1[O-]`, the growth in the test on HCT-15 colon is 32.8%; with HT29 colon it was 59.5%; in the test on SNB-75 CNS, 48.9%; in the test with SNB-19 CNS it was 72.3%; in the test with U251 CNS it was 51.3%; with PC-3 prostate, 58.1%. The growth in the test with SK-MEL-5 melanoma is 80.6%; in the test on UACC-62 melanoma it was 52.4%; in the test with SK-MEL-28 melanoma it was 73%; in the test with SK-MEL-2 melanoma, 80.1%; in the test with EKVX NSCLC it was 54.2%; in the test with SN12C renal, 42.4%. The growth is 28.4% with UO-31 renal; 96.5% in the test with TK-10 renal; 54.9% in the test with ACHN renal; 39.5% in the test with CAKI-1 renal; 31.6% with CCRF-CEM leukemia; 23% in the test with MOLT-4 leukemia.

As for `NC(=S)Nc1cccc(NC(N)=S)c1`, the growth in the test with HCT-15 colon was 95.1%; in the test with HT29 colon, 113%; with SNB-75 CNS, 97.6%; in the test with SNB-19 CNS, 88.3%; in the test with U251 CNS it was 88.8%; with PC-3 prostate, 102%. In addition, the growth is 91.4% in the test on SK-MEL-5 melanoma; 70.5% with UACC-62 melanoma; 104% in the test with SK-MEL-28 melanoma; 112% in the test on SK-MEL-2 melanoma; 101% in the test with EKVX NSCLC; 81.9% in the test on SN12C renal. The growth with UO-31 renal was 70%; with TK-10 renal, 107%; with ACHN renal, 96.3%; with CAKI-1 renal, 79.7%; with A498 renal it was 101%; in the test on MOLT-4 leukemia, 89.7%.

Regarding `Cn1cc(-c2nc(N)nnc2-c2c[nH]c3ccc(F)cc23)c2cccnc21`, the growth with HCT-15 colon is 51.8%; with HT29 colon, 44.5%; in the test with SNB-75 CNS, 7.07% (active); in the test on SNB-19 CNS it was 39%; in the test on U251 CNS, 35.7%; with PC-3 prostate it was 51.2%. Moreover, the growth is 35.3% with SK-MEL-5 melanoma; 29.8% in the test on UACC-62 melanoma; 75.1% with SK-MEL-28 melanoma; 85.6% in the test on SK-MEL-2 melanoma; 62.3% in the test on EKVX NSCLC; 49.3% in the test with SN12C renal. In addition, the growth is 14.8% with UO-31 renal; 14.9% in the test with ACHN renal; 12.6% with CAKI-1 renal; 36.8% in the test on A498 renal; 27.5% with CCRF-CEM leukemia; 18.2% in the test with MOLT-4 leukemia.

As for `COc1cc2c(c(OC)c1OC)C(=O)CC(c1cccc(NC(=O)c3cccc([N+](=O)[O-])c3)c1)O2` (stereo not given), the growth with HCT-15 colon is 16.9%; with HT29 colon, 34.7%; in the test on SNB-75 CNS, 38.1%; with SNB-19 CNS, 52.6%; in the test on U251 CNS, 49.1%; in the test on PC-3 prostate, 18.6%. In addition, the growth was -6.2% (active) in the test on SK-MEL-5 melanoma; 13.4% in the test with UACC-62 melanoma; 41.7% in the test with SK-MEL-28 melanoma; -10.4% (active) in the test with SK-MEL-2 melanoma; 60.6% with EKVX NSCLC; 29.2% in the test with SN12C renal. The growth with UO-31 renal was 16.1%; in the test on TK-10 renal, 71.7%; in the test with ACHN renal, 30.1%; in the test with A498 renal, 91.2%; in the test on CCRF-CEM leukemia, 11.5%; with MOLT-4 leukemia, 13.9%.

`O=C(O)c1cccc(-c2ccc(/C=N/NC(=O)c3[nH]c4ccc(Br)cc4c3-c3ccccc3)s2)c1`: the growth was 17.4% in the test on HCT-15 colon; 69% in the test on HT29 colon; 29.6% in the test on SNB-75 CNS; 26.2% in the test with SNB-19 CNS; 27% in the test on U251 CNS; 56.9% in the test with PC-3 prostate. Further, the growth was 30.1% in the test with SK-MEL-5 melanoma; 19.5% in the test with UACC-62 melanoma; 44.2% with SK-MEL-28 melanoma; 26.3% in the test on SK-MEL-2 melanoma; 35.2% with EKVX NSCLC; 57.5% in the test on SN12C renal. The growth with UO-31 renal was 47.9%; in the test on TK-10 renal it was 86.8%; in the test on ACHN renal, 44.1%; in the test on CAKI-1 renal it was 74.7%; in the test on A498 renal it was 100%; in the test with CCRF-CEM leukemia, 31%. Moreover, in the test with MOLT-4 leukemia, the growth was 45.3%.

As to `COc1ccc([C@H](C)Nc2nc(Cl)nc3ccccc23)cc1`, the growth with HCT-15 colon is 56.1%; with HT29 colon it was 28.8%; in the test on SNB-75 CNS, 93.4%; with SNB-19 CNS, 60.6%; with U251 CNS it was 74.2%; in the test with PC-3 prostate, 77.1%. Besides, the growth in the test on SK-MEL-5 melanoma is 5.57% (active); in the test with UACC-62 melanoma, 47.8%; with SK-MEL-28 melanoma, 59.9%; in the test on SK-MEL-2 melanoma, 70.2%; in the test with EKVX NSCLC it was 19.2%; with SN12C renal it was 47.9%. Moreover, the growth in the test on UO-31 renal was 47.1%; in the test with ACHN renal, 54.3%; with CAKI-1 renal, 56.4%; in the test with A498 renal, 108%; in the test with CCRF-CEM leukemia it was 34.9%; in the test with MOLT-4 leukemia, 20.8%.

Regarding `O=C(COc1ccc(NC(=O)Nc2ccccc2)cc1)N=Nc1c(O)[nH]c2ccc([N+](=O)[O-])cc12`, the growth is 103% in the test on HCT-15 colon; 6.92% (active) in the test with HT29 colon; 7.51% (active) in the test on SNB-75 CNS; 0.584% (active) with SNB-19 CNS; -72.8% (active) in the test on U251 CNS; 2.22% (active) in the test on PC-3 prostate. Besides, the growth is 28.4% with SK-MEL-5 melanoma; 16% in the test with UACC-62 melanoma; -43.9% (active) with SK-MEL-28 melanoma; -69.2% (active) in the test on SK-MEL-2 melanoma; 73.5% in the test on EKVX NSCLC; 9.08% (active) in the test on SN12C renal. Further, the growth was 80.2% in the test with UO-31 renal; 96.2% in the test with ACHN renal; 78.4% in the test on CAKI-1 renal; 133% in the test with A498 renal; 18.4% in the test on CCRF-CEM leukemia; 3.7% (active) in the test with MOLT-4 leukemia.
